Test results: the antibiotic and cytotoxicity screens of Wong et al. (2023)
Hit rate of the full screen: of about 39,000 compounds, about 3,300 (8.5%) were called active. Shown is part of a subset that was picked to be rich in actives.

System: HepG2
Assay: cytotoxicity call (relative viability < 0.9)
Conditions: 10 µM

`COc1ccc(NC(=O)N(C)C[C@@H]2Oc3ccc(NC(=O)Nc4ccc(C(F)(F)F)cc4)cc3CC(=O)N([C@H](C)CO)C[C@@H]2C)cc1` was tested. Which cytotoxicity call did it give?
Its cytotoxicity call is “inactive”.

How did the cytotoxicity call turn out when `COc1ccccc1OC[C@@H](O)CO` was run?
The cytotoxicity call was “inactive”.

`C[C@H](CO)N1C[C@H](C)[C@@H](CN(C)Cc2ccc(-c3ccccc3)cc2)Oc2ccc(NC(=O)CCC(F)(F)F)cc2CC1=O` was tested. Which cytotoxicity call did it give?
Its cytotoxicity call is “inactive”.

How did the cytotoxicity call turn out when `COC1C=COC2(C)Oc3c(C)c(O)c4c(O)c(c(C=NN5CCN(C)CC5)c(O)c4c3C2=O)NC(=O)C(C)=CC=CC(C)C(O)C(C)C(O)C(C)C(OC(C)=O)C1C` (stereo not drawn) was run?
Its cytotoxicity call is “inactive”.

`COc1ccc(S(=O)(=O)N(C)C[C@H]2Oc3c(cccc3N(C)C)C(=O)N([C@H](C)CO)C[C@@H]2C)cc1` was tested. Which cytotoxicity call did it give?
The cytotoxicity call was “inactive”.

With `COc1ccccc1NC(=O)N(C)C[C@@H]1Oc2ncc(C#CCN(C)C)cc2C(=O)N([C@H](C)CO)C[C@@H]1C` as the molecule, how does the cytotoxicity call read?
Its cytotoxicity call is “inactive”.

How did the cytotoxicity call turn out when `C[n+]1cccc(C(=O)O)c1` was run?
The cytotoxicity call was “inactive”.

How did the cytotoxicity call turn out when `COc1ccc(S(=O)(=O)N(C)C[C@H]2Oc3cc(-c4ccccc4OC)ccc3S(=O)(=O)N([C@H](C)CO)C[C@@H]2C)cc1` was run?
Its cytotoxicity call is “inactive”.

With `C[C@@H]1CCCCO[C@H](CN(C)S(C)(=O)=O)[C@H](C)CN([C@@H](C)CO)C(=O)c2cc(N(C)C)ccc2O1` as the molecule, how does the cytotoxicity call read?
The cytotoxicity call was “inactive”.

Which cytotoxicity call does the source give for `C[C@H](CO)N1C[C@H](C)[C@@H](CN(C)S(C)(=O)=O)Oc2ccc(NC(=O)CCC(F)(F)F)cc2CC1=O` here?
The cytotoxicity call was “inactive”.

`CC(=O)N[C@@H]1CC[C@H](CCNC(=O)C2CC2)O[C@H]1CO` was tested. Which cytotoxicity call did it give?
Its cytotoxicity call is “inactive”.

Which cytotoxicity call does the source give for `C[C@@H]1CN([C@@H](C)CO)C(=O)c2cc(NC(=O)Nc3ccc(C(F)(F)F)cc3)ccc2O[C@H]1CN(C)Cc1ccc(Oc2ccccc2)cc1` here?
Its cytotoxicity call is “active”.

With `COc1cccc(NC(=O)N(C)C[C@H]2Oc3ncc(C#Cc4ccncc4)cc3C(=O)N([C@@H](C)CO)C[C@@H]2C)c1` as the molecule, how does the cytotoxicity call read?
The cytotoxicity call was “active”.

`COc1ccccc1C#Cc1cnc2c(c1)C(=O)N([C@@H](C)CO)C[C@H](C)[C@@H](CN(C)C(=O)CN(C)C)O2` was tested. Which cytotoxicity call did it give?
Its cytotoxicity call is “inactive”.

With `CC(=O)OC1CCC2(C)C(CC(OC(C)=O)C3(C)C2CCC2(C)C(c4ccoc4)OC(=O)C4OC423)C1(C)C` (stereo not drawn) [3beta-ACETOXYDEOXODIHYDROGEDUNIN ] as the molecule, how does the cytotoxicity call read?
Its cytotoxicity call is “inactive”.

How did the cytotoxicity call turn out when `CCOC(=O)Cc1csc(/C(=N/O)C(N)=O)n1` was run?
The cytotoxicity call was “inactive”.

Which cytotoxicity call does the source give for `CN(C(=O)CN(CCO)CC(=O)N(C)C(C)(C)Cc1ccccc1)C(C)(C)Cc1ccccc1` here?
The cytotoxicity call was “active”.

For `COCCNC(=O)C[C@@H]1CC[C@H]2[C@@H](COC[C@H](O)CN2S(=O)(=O)c2ccccc2F)O1`, which cytotoxicity call is on record?
Its cytotoxicity call is “inactive”.

How did the cytotoxicity call turn out when `C[C@@H](O)C#Cc1cnc2c(c1)C(=O)N([C@@H](C)CO)C[C@H](C)[C@@H](CN(C)C(=O)CN1CCOCC1)O2` was run?
Its cytotoxicity call is “inactive”.

For `CN1CCN(C(=O)CC#N)CC1`, which cytotoxicity call is on record?
The cytotoxicity call was “inactive”.

For `C[C@@H]1CCCCO[C@@H](CN(C)C(=O)Nc2ccc(C(F)(F)F)cc2)[C@H](C)CN([C@H](C)CO)C(=O)c2cc(NS(=O)(=O)c3ccc(Cl)cc3)ccc2O1`, which cytotoxicity call is on record?
The cytotoxicity call was “inactive”.

`COC(=O)[C@@H](Cc1ccc(-n2cc(C(=O)NO)nn2)cc1)N1CC2=CC(=O)[C@@H](C3CC3)[C@@H]2[C@H]1[C@H](O)Cc1ccccc1` was tested. Which cytotoxicity call did it give?
The cytotoxicity call was “inactive”.

With `C[C@H](CO)N1C[C@H](C)[C@@H](CN(C)C(=O)Nc2ccc(C(F)(F)F)cc2)OCCCC[C@H](C)Oc2ccc(NS(C)(=O)=O)cc2C1=O` as the molecule, how does the cytotoxicity call read?
Its cytotoxicity call is “inactive”.

For `Cc1ccc(S(=O)(=O)Nc2ccc3c(c2)C(=O)N([C@@H](C)CO)C[C@H](C)[C@@H](CN(C)Cc2ccc(Cl)c(Cl)c2)OCCCC[C@H](C)O3)cc1`, which cytotoxicity call is on record?
Its cytotoxicity call is “active”.

How did the cytotoxicity call turn out when `C[C@H](CO)N1C[C@H](C)[C@@H](CN(C)C(=O)Nc2ccc(C(F)(F)F)cc2)OCCCC[C@H](C)Oc2ccc(NS(=O)(=O)c3ccc(F)cc3)cc2C1=O` was run?
Its cytotoxicity call is “inactive”.

Which cytotoxicity call does the source give for `C[C@@H]1CCCCO[C@@H](CN(C)S(=O)(=O)c2cccs2)[C@H](C)CN([C@H](C)CO)C(=O)c2cc(NC(=O)Cc3ccccc3)ccc2O1` here?
Its cytotoxicity call is “active”.

How did the cytotoxicity call turn out when `C[C@H](CO)N1C[C@H](C)[C@@H](CN(C)Cc2ccc(C(=O)Nc3ccccc3N)cc2)Oc2c(NS(C)(=O)=O)cccc2C1=O` was run?
Its cytotoxicity call is “inactive”.

`COC1=C(OC)C(=O)C(CCCCCCCCCC[P+](c2ccccc2)(c2ccccc2)c2ccccc2)=C(C)C1=O` was tested. Which cytotoxicity call did it give?
Its cytotoxicity call is “active”.

`Cc1cc2cc3c(C)cc(=O)oc3c(C)c2o1` was tested. Which cytotoxicity call did it give?
Its cytotoxicity call is “inactive”.

Which cytotoxicity call does the source give for `COc1ccc(C#Cc2cnc3c(c2)C(=O)N([C@@H](C)CO)C[C@H](C)[C@H](CN(C)C(=O)CC2CC2)O3)cc1` here?
Its cytotoxicity call is “inactive”.

`C[C@@H]1CN([C@@H](C)CO)C(=O)c2cc(NC(=O)Nc3ccc(C(F)(F)F)cc3)ccc2O[C@@H]1CN(C)Cc1ccc(Oc2ccccc2)cc1` was tested. Which cytotoxicity call did it give?
Its cytotoxicity call is “active”.

Which cytotoxicity call does the source give for `Cc1ccc(S(=O)(=O)N(C)C[C@H]2Oc3ccc(NC(=O)Nc4cccc5ccccc45)cc3CC(=O)N([C@@H](C)CO)C[C@H]2C)cc1` here?
The cytotoxicity call was “inactive”.

How did the cytotoxicity call turn out when `C[C@@H]1CCCCO[C@@H](CN(C)C(=O)C2CCCCC2)[C@H](C)CN([C@H](C)CO)C(=O)c2cc(NC(=O)Nc3cccc4ccccc34)ccc2O1` was run?
Its cytotoxicity call is “inactive”.

With `N=C(NO)NCC[C@H](N)C(=O)O` as the molecule, how does the cytotoxicity call read?
The cytotoxicity call was “inactive”.

`C=CC[C@H](CC(=O)N(CCO)Cc1ccccc1)C(=O)N[C@H](COC(=O)[C@@H](CC=C)Cc1ccc(F)cc1)Cc1c[nH]c2ccccc12` was tested. Which cytotoxicity call did it give?
The cytotoxicity call was “inactive”.

How did the cytotoxicity call turn out when `COc1ccc(S(=O)(=O)Nc2cccc3c2O[C@@H](CN(C)S(=O)(=O)c2cccs2)[C@@H](C)CN([C@H](C)CO)C3=O)cc1` was run?
Its cytotoxicity call is “inactive”.

With `C[C@H](CO)N1C[C@H](C)[C@@H](CN(C)Cc2ccc(C(=O)O)cc2)Oc2ncc(C#CCN(C)C)cc2C1=O` as the molecule, how does the cytotoxicity call read?
The cytotoxicity call was “inactive”.

`Cc1cc(O)c(C(=O)NC(C(=O)NC2C(=O)N3C(C(=O)O)=C(CSc4nnnn4C)CSC23)c2ccc(O)cc2)cn1` (stereo not drawn) was tested. Which cytotoxicity call did it give?
The cytotoxicity call was “inactive”.

With `COc1ccccc1C(=O)Nc1ccc2c(c1)C(=O)N(C)[C@@H]1CC[C@H](CC(=O)NCCc3ccncc3)O[C@@H]1CO2` as the molecule, how does the cytotoxicity call read?
Its cytotoxicity call is “inactive”.
